# The list shows a part of the results. Active and inactive are the calls of the source. No stated cut-off is given here; in the data, active means inhibition mostly above about 35% (no sharp cut-off); inactive means mostly below about 32%.
# Molecular target: Sentrin-specific protease 1 (Homo sapiens) (UniProt Q9P0U3)
# Test: retest of SENP1 SUMO protease blockers – biochemical, FRET endpoint, single concentration, confirmation (AID 651678);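 further: 0% = enzyme with DMSO and 100% = no enzyme control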
# Settings: recombinant SENP1, CyPet-SUMO1-YPet FRET cleavage; at 10 µM; active compounds read high
# Sentrin-specific protease 1 (Homo sapiens), sequence (Q9P0U3 419-644 limits assumed): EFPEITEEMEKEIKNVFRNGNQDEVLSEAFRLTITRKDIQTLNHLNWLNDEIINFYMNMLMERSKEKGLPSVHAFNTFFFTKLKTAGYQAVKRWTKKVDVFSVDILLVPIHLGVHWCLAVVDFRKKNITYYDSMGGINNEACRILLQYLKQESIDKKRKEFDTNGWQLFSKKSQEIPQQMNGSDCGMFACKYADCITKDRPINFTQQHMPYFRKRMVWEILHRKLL
smiles,measurement,value
COc1ccccc1N=Nc1c(O)[nH]c(=S)[nH]c1=O,inhibition,52% (active)

# From PubChem BioAssay AID651678 (Sanford-Burnham Center for Chemical Genomics, 2012)
